In PubChem BioAssay (NCI):
About 83,000 compounds went through this panel and 20% of them were active in at least one assay; those are over-represented in the sample as a whole.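 Values shown are percent growth following 48 h exposure of cells in 96-well plates to a single concentration of compound; below 10 was considered active.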 A number with no mark means an inactive call. The source made the active and inactive calls.

test system: HOP-92 NSCLC; assay: NCI-60 one-dose screen, 48 h (100 = growth as untreated, 0 = no growth, -100 = all killed); settings: 10 µM unless noted

Going from `CCNC(=O)Oc1ccc(/C(=C(/C)Cc2ccc(OC)cc2)c2ccc(OCCN3CCCCC3)cc2)cc1` to `COc1ccc(C(=O)Cn2c(C(=O)c3ccc(Cl)cc3)nc3ccccc32)cc1`, the growth rises from 44.4% to 59.3%.

Compared with `COC(=O)C(Cc1ccccc1)NC(=O)c1ccc(NC(=O)c2[nH]c(C)c(Cl)c2Cl)c(OC(C)C)c1` (stereo not given), `CCn1cc(CNc2ccc(C(=O)Nc3cc4cc(OC)c(OC)cc4c(C)n3)cc2)cn1` is lower in growth: 101% for the first, 59.5% for the second.

Going from `O=C(Nc1ncccc1OCc1ccccc1)NC1CCCCCC1` to `Oc1c(CN2CCCC2)cc(CSCc2ccccc2)c2cccnc12`, the growth falls from 68.4% to 14.5%.

Going from `Ic1ccccc1I` to `O=C1Nc2ccccc2/C1=C\c1c[nH]c2ccc(Br)cc12`, the growth falls from 90.2% to 64.6%.

Going from `CC1=C2[C@@H](CC1)[C@]1(C)O[C@@](C3CCCCC3)(C[C@H]1OC(=O)CO)[C@H]2OC(=O)/C=C/c1ccccc1` to `C=C(C)[C@@H]1CCC[C@]2(C(=O)O)CC[C@]3(C)[C@@H](CC[C@@H]4[C@@]5(C)C/C(=C/c6ccncc6)C(=O)C(C)(C)[C@@H]5CC[C@]43C)[C@@H]12`, the growth rises from 44.3% to 57.2%.

Compared with `Cc1ccc(-c2csc(NC(=O)c3ccccc3CN3C(=O)c4ccccc4C3=O)n2)cc1`, `CCOC(=O)c1c(C)nc2ccccc2c1/C=C/c1ccccc1` is lower in growth: 89.6% for the first, 79.7% for the second.

Going from `Cc1ccc(-c2nc(SCc3nc4cc(Cl)c(Cl)cc4[nH]3)[nH]c(=O)c2C#N)cc1` to `CN(C)CCCC1(c2ccc(F)cc2)OCc2cc(-c3ccc4cc[nH]c4c3)ccc21` (stereo not given), the growth falls from 104% to 45.9%.

Going from `CC/C=C\CCC/C=C1/C(=O)C=C[C@@H]1C/C=C\CCCC(=O)OC` to `CN1CCN(C(=S)SCCCCOc2cc(=O)oc3ccccc23)CC1`, the growth falls from 83.4% to 67.5%.

Compared with `COc1ccc(CCN(CC(=O)N(CC(N)=O)C2CCC[C@@H]2OCc2ccccc2)C(=O)CN(C(=O)CN(CCc2ccc(Cl)cc2)C(=O)CN(C(=O)CN(C)Cc2ccccc2F)[C@H](C)C2CCCCC2)[C@H](C)C2CCCCC2)cc1OC` (stereo not given in full), `COc1cc(/C=C/C(=O)/C=C(O)/C=C/c2ccc(OC(=O)C34CC5CC(CC(C5)C3)C4)c(OC)c2)ccc1OC(=O)C12CC3CC(CC(C3)C1)C2` is higher in growth: 10.3% for the first, 110% for the second.

Going from `CCOC(=O)C1=C(C)C(Cl)=N/C1=C\c1[nH]c(Cl)c(C)c1C(=O)OCC` to `CCN1C(=O)N(CC)C2C1NN=c1s/c(=C\c3cnc(C)n3C)c(=O)n12` (stereo not given), the growth falls from 87.8% to 43%.

Compared with `COc1ccc(/C=C/C(c2cc(OC)c(OC)c(OC)c2)n2cncn2)cc1` (stereo not given), `COc1ccc(C2=CN3CC=CC3CC2=O)cc1` (stereo not given) is higher in growth: 40.3% for the first, 107% for the second.

Going from `CCN1C(=O)N(CC)C2C1NC(=S)N2/N=C/c1ccc(C(F)(F)F)cc1` (stereo not given) to `CCN1C(=O)N(CC)C2Nn3c(s/c(=C\c4ccccc4Br)c3=O)=NC21` (stereo not given), the growth falls from 50.6% to 42.9%.

Compared with `C[C@H](CCCC(=O)NCC#CCN1CCN(C)CC1)[C@H]1CC[C@H]2[C@@H]3CC[C@@H]4CC(=O)CC[C@]4(C)[C@H]3CC[C@]12C`, `CCCn1nc(C(=O)N(C)Cc2ccccc2)c2c1CCC(N1CCc3ccccc31)C2` (stereo not given) is higher in growth: 73.7% for the first, 90.7% for the second.

First: Fc1cccc(-c2ccc3c(c2)C2(CCNCC2)CN3)c1
Second: Nc1nc(N)c2c(n1)NC(c1cccc(Nc3ccnc4cc(C(F)(F)F)ccc34)c1)CC(c1ccc(Br)cc1)=N2 (stereo not given)
The growth of the first is higher: 91.3% for the first, 42.8% for the second.

`FC(F)(F)c1ccc(Cn2cc(CSc3nc4ccccc4s3)nn2)cc1` showed a growth of 85.4%.

In the case of `Cc1ccc(S(=O)(=O)Oc2ccc3sc4cccc(NCCN(C)C)c4c(=O)c3c2)cc1`, the growth is reported as -77.4% (active).
In the case of `CCNc1nc(O)c(/C=C2\C=Nc3ncccc32)s1`, the growth is reported as 4.42% (active).
For `C=C1C(=O)O[C@H]2[C@H]1CC/C(Cn1cc(CCC)nn1)=C\CC[C@@]1(C)O[C@@H]21`, the growth was -11.2% (active).
For `O=C1/C(=C/c2ccccc2F)CN(C(=O)C(Cl)Cl)C/C1=C\c1ccccc1F`, the growth was -27.9% (active).
For `O=C(NCc1cccc(CNC(=O)Nc2nc3ccccc3[nH]2)c1)Nc1nc2ccccc2[nH]1`, the growth was -27.7% (active).
`COc1cc(C2C(C(=O)OCc3ccccc3)=C(C)NC(C)=C2C(=O)OCc2ccccc2)cc(OC)c1OC` was tested, and the growth was -4.65% (active).
